{"source": "ChEMBL document CHEMBL1961873", "about": "“Compounds: GSK PKIS; Assays: Nanosyn kinase panel” (2012);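 also: mean inhibition value from the GSK PKIS kinase screening panel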"}
{"target": "T1, Serine/threonine-protein kinase Nek2 (Homo sapiens) (UniProt P51955)", "T1 sequence (whole entry)": "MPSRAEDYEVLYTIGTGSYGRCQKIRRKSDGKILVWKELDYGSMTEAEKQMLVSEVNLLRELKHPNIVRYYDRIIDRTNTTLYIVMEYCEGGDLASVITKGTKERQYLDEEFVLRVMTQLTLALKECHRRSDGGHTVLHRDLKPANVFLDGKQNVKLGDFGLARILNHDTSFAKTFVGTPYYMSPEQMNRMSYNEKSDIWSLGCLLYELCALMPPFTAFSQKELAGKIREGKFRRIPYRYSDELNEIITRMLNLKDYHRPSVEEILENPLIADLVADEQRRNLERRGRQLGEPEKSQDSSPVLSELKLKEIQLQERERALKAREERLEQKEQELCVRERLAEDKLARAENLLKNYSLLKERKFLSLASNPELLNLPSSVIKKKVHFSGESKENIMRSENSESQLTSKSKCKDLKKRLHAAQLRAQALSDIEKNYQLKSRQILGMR", "conditions": "at 0.1 µM", "units": {"inhibition": "%"}}
{"smiles": "CCS(=O)(=O)c1ccc(OC)c(Nc2ncc(-c3cccc(OC)c3)o2)c1", "inhibition": 2.73}
{"smiles": "CCn1c(-c2nonc2N)nc2c(C#CC(C)(C)O)nc(OCCNC)cc21", "inhibition": 5.33}
{"smiles": "CN1CCN(C(=O)c2ccc(NC(=O)Nc3ccc(N(C)c4ccnc(Nc5ccc(CS(C)(=O)=O)cc5)n4)cc3)cc2)CC1", "inhibition": 2.78}
{"smiles": "CC(C)c1ccc(Nc2nccc(-c3cnn4ncccc34)n2)cc1", "inhibition": 3.86}
{"smiles": "N#Cc1cccc(Nc2nccc(-c3cnn4ncccc34)n2)c1", "inhibition": 1.93}
{"smiles": "c1ccc(Cc2nc3ccc(Nc4ncnc5ccccc45)cc3[nH]2)cc1", "inhibition": 4.56}
{"smiles": "Cc1ccc(C(=O)NC2CC2)cc1-c1ccc2[nH]ncc2c1", "inhibition": -2.19}
{"smiles": "COC(=O)Nc1nc2cc(Oc3ccc(NC(=O)Nc4cccc(Br)c4)cc3)ccc2[nH]1", "inhibition": 3.46}
{"smiles": "NC(=O)c1sc(-n2cnc3ccccc32)cc1OCc1ccccc1Br", "inhibition": 4.32}
{"smiles": "c1ccc(Nc2ncc(-c3ccccc3)o2)cc1", "inhibition": 5.93}
{"smiles": "CCCN1CCCC(c2ccc(Nc3nc(Nc4cc(F)ccc4C(N)=O)c4cc[nH]c4n3)c(OC)c2)C1", "note": "(stereo not drawn)", "inhibition": 6.55}
{"smiles": "Nc1ccc(C#Cc2cncnc2Nc2ccc(OCc3cccc(F)c3)c(Cl)c2)cc1", "inhibition": 3.5}
{"smiles": "CN(C)C(=O)O[C@H]1CN[C@H](C#Cc2cc3ncnc(Nc4ccc(OCc5cccc(F)c5)c(Cl)c4)c3s2)C1", "inhibition": 4.44}
{"smiles": "O=C1Nc2ccc(-c3cccnc3)cc2C1=Cc1cc(Br)c(O)c(Br)c1", "inhibition": 4.11}
{"smiles": "CS(=O)(=O)Nc1cccc(-c2ccc3c(NC(=O)C4CC4)n[nH]c3c2)c1", "inhibition": 1.36}
{"smiles": "CCS(=O)(=O)c1ccc(OC)c(Nc2nccc(N(C)c3ccc4c(C)n[nH]c4c3)n2)c1", "inhibition": 5.67}
{"smiles": "COc1cccc(-n2ncc3c(N/N=C/c4ccc(S(C)(=O)=O)cc4)ncnc32)c1", "inhibition": 2.11}
{"smiles": "Cc1ccc2c(-c3ccnc(Nc4cccc(C(F)(F)F)c4)n3)c(-c3ccccc3)nn2n1", "inhibition": 6.28}
{"smiles": "Cc1ccc2c(-c3ccnc(Nc4ccc5c(c4)OCCO5)n3)c(-c3ccc(C(F)(F)F)cc3)nn2n1", "inhibition": 1.37}
{"smiles": "NS(=O)(=O)c1ccc(-c2cc3ccncc3cc2OCc2ccccc2)cc1", "inhibition": 3.99}
{"smiles": "COc1ccc2ncnc(Nc3ccc(OCc4ccccc4)cc3)c2c1", "inhibition": 1.74}
{"smiles": "CCn1c(-c2nonc2N)nc2ccc(F)cc21", "inhibition": 6.07}
{"smiles": "N#Cc1c(NC(=O)c2ccccc2F)sc2c1CCCC2", "inhibition": 1.03}
{"smiles": "COc1cccc(-n2nc(C)c3c(N/N=C(\\C)c4ccncc4)ncnc32)c1", "inhibition": 1.96}
{"smiles": "OCc1ccc(-c2nc(-c3ccccn3)c(-c3ccc4c(c3)OCO4)[nH]2)cc1", "inhibition": 5.76}
{"smiles": "CCOc1nccc2c1nc(-c1nonc1N)n2CC", "inhibition": 3.98}
{"smiles": "NS(=O)(=O)c1ccc(N/N=C2\\C(=O)Nc3ccc(Cl)cc32)cc1", "inhibition": 4.08}
{"smiles": "Cc1ccc(O)cc1Nc1ccnc2ccc(S(C)(=O)=O)cc12", "inhibition": 5.76}
{"smiles": "COC(=O)c1ccc2c(c1)C(=Cc1cc(Br)c(O)c(Br)c1)C(=O)N2", "inhibition": 4.16}
{"smiles": "[O-][S+]1CCN(Cc2ccc(-c3ccc4ncnc(Nc5ccc(OCc6ccccc6)c(Cl)c5)c4c3)o2)CC1", "inhibition": 3.08}
{"smiles": "COc1cccc(-n2ncc3c(N/N=C/c4ccc(C)cc4)ncnc32)c1", "inhibition": 8.39}
{"smiles": "O=S(=O)(CCOCc1ccc(-c2ccc3ncnc(Nc4ccc(OCc5cccc(F)c5)c(Cl)c4)c3c2)o1)c1ccccc1", "inhibition": 3.36}
{"smiles": "COc1cc(/C=N/Nc2ncnc3c2cnn3C(C)C)ccc1O", "inhibition": 2.62}
